Consider 71 compounds from PubChem BioAssay AID1030 (National Center for Advancing Translational Sciences (NCATS), 2008).

Out of some 220,000 compounds screened, about 16,000 (7.3%) were called active. Entries that show only a call come without a potency. Roughly 25% stayed inconclusive and do not appear here. Only a selection was taken, and actives are over-represented in it overall. Unmarked numbers belong to inactive results. Calls come from the whole dose curve; as a rule, active = well fitted inhibition curve with a large enough effect (not every such curve was filed as active); inconclusive = small, poorly fitted or top-dose-only effect, or another doubt; inactive = no such curve, though single readings can be large or run the other way.
Potency is the fitted concentration of half-maximal effect.

This assay deals with Aldehyde dehydrogenase 1A1 (Homo sapiens) (UniProt P00352). Kind of assay: qHTS Assay for Inhibitors of Aldehyde Dehydrogenase 1 (ALDH1A1). The note with it: Purified ALDH1A1, NADH fluorescence, propionaldehyde substrate; series mostly up to 75.3 µM.
Chain of Aldehyde dehydrogenase 1A1 (Homo sapiens) (P00352 whole entry, looked up): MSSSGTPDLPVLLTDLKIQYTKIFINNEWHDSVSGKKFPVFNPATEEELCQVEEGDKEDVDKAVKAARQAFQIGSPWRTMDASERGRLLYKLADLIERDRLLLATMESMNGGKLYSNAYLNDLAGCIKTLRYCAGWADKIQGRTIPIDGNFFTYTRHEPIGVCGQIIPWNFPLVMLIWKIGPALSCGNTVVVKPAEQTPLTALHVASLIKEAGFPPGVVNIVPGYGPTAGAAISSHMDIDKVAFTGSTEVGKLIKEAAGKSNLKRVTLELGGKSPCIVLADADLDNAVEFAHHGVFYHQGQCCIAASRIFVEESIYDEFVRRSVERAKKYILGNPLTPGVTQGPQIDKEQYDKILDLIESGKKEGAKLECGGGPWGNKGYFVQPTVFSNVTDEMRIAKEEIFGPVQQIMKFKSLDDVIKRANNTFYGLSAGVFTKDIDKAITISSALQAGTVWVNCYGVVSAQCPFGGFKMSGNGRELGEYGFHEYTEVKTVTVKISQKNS
Take `O=C(CSc1nnc(-c2ccc(NS(=O)(=O)c3ccccc3)cc2)o1)NCC1CCCO1` (stereo unspecified): the Potency entry was “inactive”.

In the case of `O=C(CC1CCCCC1)NCc1ccco1`, the Potency result is “inactive”.

For `CCCCOC(=O)c1ccc(N2C(=O)CC(N3CCN(C/C=C/c4ccccc4)CC3)C2=O)cc1` (stereo unspecified), the Potency was 12.6 µM (active).

For `CCN1CCN(C(c2cccnc2)c2cc(Cl)c3cccnc3c2O)CC1` (stereo unspecified), the Potency was 1.78 µM (active).

On to `N#Cc1c(N)sc2c1CCN(C(=O)OCc1ccccc1)C2`, for which the Potency was 10 µM (active).

Consider `O=C(c1ccc(CN2CCOCC2)cc1)N1CCN(c2ccccc2F)CC1`, for which the Potency entry was “inactive”.

In the case of `O=C(Cn1nnc(-c2ccccc2)n1)NCc1ccc2c(c1)OCO2`, the Potency result was “inactive”.

On to `COCCOC(=O)C1=C(C)NC(=O)NC1c1ccc(Cl)cc1` (stereo unspecified), for which the Potency result is “inactive”.

For `Cc1ccc(NC(=O)OCCNC(=O)c2ccncc2)cc1`, the Potency entry is “inactive”.

Turning to `Cc1ccc(NC(=O)Cn2c(=O)n(CCC(=O)NC3CCN(Cc4ccccc4)CC3)c(=O)c3ccccc32)cc1`, the Potency result was “inactive”.

`CN(Cc1cccs1)C(=O)Cc1c[nH]c2ccccc12`: the Potency entry was “inactive”.

In the case of `CN(C)c1cc[n+](Cc2ccccc2)cc1`, the Potency result is “inactive”.

`Cc1ccc(/C=C/C(=O)Nc2cc(S(=O)(=O)N3CCCCCC3)ccc2OCC(F)(F)F)o1`: the Potency is 28.2 µM (active).

`CSCCC(NC(=O)c1cc([N+](=O)[O-])cc([N+](=O)[O-])c1)c1nc2ccccc2[nH]1` (stereo unspecified): the Potency entry was “inactive”.

Turning to `O=C(COc1cccc2ccccc12)Nc1cc(S(=O)(=O)N2CCOCC2)ccc1N1CCOCC1`, the Potency entry is “inactive”.

For the compound `O=C(O)CSCC(=O)Nc1ccc(C(F)(F)F)cc1`, the Potency entry was “inactive”.

`C=CCNC(=O)CSc1nc2sc(C)c(C)c2c(=O)[nH]1`: the Potency result was “inactive”.

Consider `C=CS(=O)c1sc(Cl)c(N2CCOCC2)c1[N+](=O)[O-]` (stereo unspecified), for which the Potency was 2 µM (active).

On to `COc1ccccc1NC(=O)CCSc1nnc(-c2ccc(O)cc2)o1`, for which the Potency result is “inactive”.

Turning to `Cc1cc([N+](=O)[O-])nn1Cc1ccc(F)cc1`, the Potency result was “inactive”.

With `COCc1ccc(C(=O)N2CCc3c([nH]c4ccccc34)C2c2ccccn2)s1` (stereo unspecified), the Potency entry was “inactive”.

Take `O=[N+]([O-])c1ccc2oc(-c3cccc(O)c3)nc2c1`: the Potency entry was “inactive”.

With `COc1ccc(CCNC(=O)c2cc(-c3ccc4c(c3)OCO4)on2)cc1OC`, the Potency result was “inactive”.

On to `CSc1nc2ccc(NC(=O)c3c(F)cccc3F)cc2s1`, for which the Potency entry was “inactive”.

With `CCCCN(CC)CCNC(=O)CCNC(=O)Cn1ccc2ccccc2c1=O`, the Potency entry was “inactive”.

Turning to `Cc1nnc(SCC(=O)N2c3ccccc3C(C)(c3ccc(Cl)cc3)CC2(C)C)s1` (stereo unspecified), the Potency entry is “inactive”.

On to `O=C(Nc1ccncc1)c1ccccc1[N+](=O)[O-]`, for which the Potency entry is “inactive”.

Take `CN1CCN(c2nc(Nc3ccc(O)cc3)nc3ccccc23)CC1`: the Potency result was “inactive”.

Regarding `CCOC(=O)CSC1=N/C(=C/c2ccc(-n3cncn3)cc2)C(=O)N1C(C)=O`, the Potency entry is “inactive”.

Turning to `CCOc1ccccc1/C=c1\sc2nc(-c3ccco3)nn2c1=O`, the Potency is 28.2 µM (active).

For `Cc1ccc2nc(CC(=O)c3ccc4ccccc4c3)c(=O)[nH]c2c1`, the activity, negative = inhibition was 12.1% [at 13.5 µM].

As to `CSCC(=O)N1CCCC(C(=O)c2cc(F)ccc2F)C1` (stereo unspecified), the Potency is 10 µM (active).

As for `O=C(OCc1ccc([N+](=O)[O-])cc1)c1ccccn1`, the Potency entry is “inactive”.

As for `O=C1CC(=O)Nc2cc(S(=O)(=O)N3CCN(c4cccc(C(F)(F)F)c4)CC3)ccc2N1`, the Potency result is “inactive”.

For the compound `O=C(N/N=C/c1coc2ccccc2c1=O)c1cc2ccccc2o1`, the Potency was 10 µM (active).

Regarding `CCN(CC)CCN1C(=O)C(=O)/C(=C(/O)c2ccc(OC)c(OC)c2)C1c1ccccn1` (stereo unspecified), the Potency was 28.2 µM (active).

On to `CCCC(=O)Nc1ccc2c(c1)nc1n2CCSC1`, for which the Potency is 25.1 µM (active).

`CCN=c1sc(C(=O)Nc2ccccc2)c(C)n1CC`: the Potency result is “inactive”.

With `CO/N=C(\N)c1ccc([N+](=O)[O-])cc1`, the Potency result is “inactive”.

Take `O=C(NCCCN1CCOCC1)c1ccccc1NS(=O)(=O)c1ccc(Br)cc1`: the Potency result is “inactive”.

For `Cc1ccc2[nH]c(C)c(CCNC(=O)NC3CCCCC3)c2c1`, the Potency entry is “inactive”.

`COc1ccccc1OCCNC(=O)c1cc([N+](=O)[O-])cc([N+](=O)[O-])c1`: the Potency result was “inactive”.

Consider `CC1=C(C(=O)N(C)C)C(c2ccccc2OC(F)F)NC(=O)N1` (stereo unspecified), for which the Potency result is “inactive”.

In the case of `COc1ccc(C2=NN(c3nc4ccccc4s3)C(=O)C2)cc1`, the Potency entry is “inactive”.

With `Cc1ccc(C(=O)O)cc1N1C(=O)CCCC1=O`, the Potency entry was “inactive”.

With `O=C(CSc1nnc(-c2ccco2)n1Cc1ccccc1)NC(=O)NCc1ccco1`, the Potency is 15.8 µM (active).

`CC(=O)Nc1ccc(/C=N/NC(=O)c2cccs2)cc1`: the Potency result is “inactive”.

As for `CCCCN(CC)CCNC(=O)c1[nH]c(C)c(C(C)=O)c1C`, the Potency was 10 µM (active).

Take `CSc1nnc(-c2ccc(C(F)(F)F)cn2)o1`: the Potency entry is “inactive”.

For `CN(C)CCCSc1ccccc1NC(=O)/C=C/c1ccccc1`, the Potency entry is “inactive”.

Turning to `Fc1ccc(OCc2nn3c(Cn4nnc5ccccc54)nnc3s2)cc1`, the Potency is 22.4 µM (active).

Take `O=c1[nH][nH]c(=O)c2cc(N3CCCC3)ccc12`: the Potency result is “inactive”.

Consider `O=C(Nc1cccnc1)c1ccc(Cl)c([N+](=O)[O-])c1`, for which the Potency result was “inactive”.

On to `O=C(Nc1ccn(Cc2ccccc2)n1)c1cccc(F)c1`, for which the Potency entry is “inactive”.

For `CC1(C)Cc2cccc(OCC(N)=O)c2O1`, the Potency entry is “inactive”.

`CC1CCCC(C)N1/N=C/c1ccccc1OC(F)F` (stereo unspecified): the Potency result was “inactive”.

Take `O=C(CNC(=O)COc1ccccc1)NCCc1ccccn1`: the Potency entry is “inactive”.

Regarding `O=C1CS(=O)CN1c1ccc(Oc2ccccc2)cc1` (stereo unspecified), the Potency result is “inactive”.

In the case of `C=C(C)C1CC=C(C)/C(=N/NC(=O)CCCNc2cccc(C)c2)C1` (stereo unspecified), the Potency entry was “inactive”.

`COCCNC(=S)N(Cc1cccnc1)Cc1ccc(OC)c(OC)c1`: the Potency result was “inactive”.

Regarding `O=C(c1cccc(F)c1)N1CCC2(CC1)CCN(c1ccccc1)CC2`, the Potency entry was “inactive”.

`CCc1c(C)nc2c(OC)cccc2c1Cl`: the Potency result was “inactive”.

For `C/C(=N\NC(=O)OC(C)(C)C)c1ccc[nH]1`, the Potency entry was “inactive”.

Consider `COc1cc(OC)cc(-c2nnc(N(C)C(=O)c3ccncc3)s2)c1`, for which the Potency result was “inactive”.

Turning to `CCCCN1C(=S)NC[C@@H]1C(C)CC` (stereo partly specified), the Potency entry is “inactive”.

As for `CC(O)CNCCOc1cccc(Oc2ccccc2)c1` (stereo unspecified), the Potency entry was “inactive”.

As for `O=C(O)c1cccc(NC(=O)c2cc(-c3cccc(Cl)c3)nc3ccccc23)c1`, the Potency entry was “inactive”.

`CCOc1ccc(C2C(C(=O)O)c3ccccc3C(=O)N2CCN2CCOCC2)cc1` (stereo unspecified): the Potency result was “inactive”.

As for `CCOc1ccc2nc(C(=O)N3CCCC(C)C3)sc2c1` (stereo unspecified), the Potency is 14.1 µM (active).

Regarding `COc1cc(C(=O)Nc2cc(C(F)(F)F)ccc2-n2cncn2)cc(OC)c1OC`, the Potency result was “inactive”.

With `CCOC(=O)NNC(=O)c1ccc(Cl)cc1`, the Potency result was “inactive”.
